According to the supplement of paper PMC6897291:
Where a name gives a salt, the structure may show the parent alone.

Assays:
U-2932 [1] = experiment: growth inhibition by drug alone (1 - RLU/untreated control) (fraction); higher = stronger inhibition; conditions: 177Lu-lilotomab satetraxetan 0 ug/ml
Outline: (§1)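 RIVA or U-2932 cells, untreated or pretreated 18 h with a radiolabelled anti-CD37 antibody conjugate (~600 MBq/mg; 0.5 µg/ml RIVA, 1 µg/ml U-2932), were washed and seeded at 3,000 cells/well on plates pre-printed with the Selleck Cambridge Cancer Compound library. Doses were 10/100 nM (RIVA) or 10/1,000 nM (U-2932). RealTime-Glo luminescence was read daily from day 3 after 1 h at 37°C. Growth inhibition is 1 − RLU/mean of 48 untreated no-drug wells per plate.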

RIVA [2] = experiment: as above; conditions: 177Lu-lilotomab satetraxetan 0 ug/ml
Outline: as §1

U-2932 [3] = experiment: growth inhibition by drug plus 177Lu-lilotomab satetraxetan (1 - RLU/untreated control) (fraction); higher = stronger inhibition; conditions: 177Lu-lilotomab satetraxetan 1 ug/ml
Outline: as §1

RIVA [4] = experiment: as above; conditions: 177Lu-lilotomab satetraxetan 0.5 ug/ml
Outline: as §1

SMILES	growth inhibition by drug alone (U-2932 [1]; 10 nM, time (day): 3)	growth inhibition by drug alone (U-2932 [1]; 10 nM, time (day): 4)	growth inhibition by drug alone (U-2932 [1]; 10 nM, time (day): 5)	growth inhibition by drug alone (U-2932 [1]; 10 nM, time (day): 6)	growth inhibition by drug alone (U-2932 [1]; 1000 nM, time (day): 3)	growth inhibition by drug alone (U-2932 [1]; 1000 nM, time (day): 4)	growth inhibition by drug alone (U-2932 [1]; 1000 nM, time (day): 5)	growth inhibition by drug alone (U-2932 [1]; 1000 nM, time (day): 6)	growth inhibition by drug alone (RIVA [2]; 10 nM, time (day): 3)	growth inhibition by drug alone (RIVA [2]; 10 nM, time (day): 4)	growth inhibition by drug alone (RIVA [2]; 10 nM, time (day): 5)	growth inhibition by drug alone (RIVA [2]; 10 nM, time (day): 6)	growth inhibition by drug alone (RIVA [2]; 100 nM, time (day): 3)	growth inhibition by drug alone (RIVA [2]; 100 nM, time (day): 4)	growth inhibition by drug alone (RIVA [2]; 100 nM, time (day): 5)	growth inhibition by drug alone (RIVA [2]; 100 nM, time (day): 6)	growth inhibition by drug plus 177Lu-lilotomab satetraxetan (U-2932 [3]; 10 nM, time (day): 3)	growth inhibition by drug plus 177Lu-lilotomab satetraxetan (U-2932 [3]; 10 nM, time (day): 4)	growth inhibition by drug plus 177Lu-lilotomab satetraxetan (U-2932 [3]; 10 nM, time (day): 5)	growth inhibition by drug plus 177Lu-lilotomab satetraxetan (U-2932 [3]; 10 nM, time (day): 6)	growth inhibition by drug plus 177Lu-lilotomab satetraxetan (U-2932 [3]; 1000 nM, time (day): 3)	growth inhibition by drug plus 177Lu-lilotomab satetraxetan (U-2932 [3]; 1000 nM, time (day): 4)	growth inhibition by drug plus 177Lu-lilotomab satetraxetan (U-2932 [3]; 1000 nM, time (day): 5)	growth inhibition by drug plus 177Lu-lilotomab satetraxetan (U-2932 [3]; 1000 nM, time (day): 6)	growth inhibition by drug plus 177Lu-lilotomab satetraxetan (RIVA [4]; 10 nM, time (day): 3)	growth inhibition by drug plus 177Lu-lilotomab satetraxetan (RIVA [4]; 10 nM, time (day): 4)	growth inhibition by drug plus 177Lu-lilotomab satetraxetan (RIVA [4]; 10 nM, time (day): 5)	growth inhibition by drug plus 177Lu-lilotomab satetraxetan (RIVA [4]; 10 nM, time (day): 6)	growth inhibition by drug plus 177Lu-lilotomab satetraxetan (RIVA [4]; 100 nM, time (day): 3)	growth inhibition by drug plus 177Lu-lilotomab satetraxetan (RIVA [4]; 100 nM, time (day): 4)	growth inhibition by drug plus 177Lu-lilotomab satetraxetan (RIVA [4]; 100 nM, time (day): 5)	growth inhibition by drug plus 177Lu-lilotomab satetraxetan (RIVA [4]; 100 nM, time (day): 6)
Oc1nc(-c2ccc(C(F)(F)F)cc2)nc2c1CSCC2	0.0264	0.0499	-0.0107	-0.0367	0.0107	0.081	0.0386	-0.0985	-0.012	-0.067	-0.12	-0.313	-0.101	-0.117	-0.135	-0.199	-0.00592	0.0339	0.0301	0.0994	-0.0747	0.0641	0.0547	0.062	0.347	0.483	0.51	0.519	0.424	0.518	0.521	0.496
COc1c(C)c2c(c(O)c1C/C=C(\C)CCC(=O)OCCN1CCOCC1)C(=O)OC2 [Mycophenolate mofetil (CellCept)]	0.0454	0.0504	-0.00114	-0.00474	0.727	0.792	0.743	0.673	0.15	0.0186	-0.0505	-0.245	0.284	0.214	0.154	0.0335	0.0524	0.064	0.0624	0.115	0.826	0.893	0.89	0.878	0.413	0.511	0.534	0.55	0.554	0.581	0.583	0.539
CC(C)C[C@H](NC(=O)CNC(=O)c1cc(Cl)ccc1Cl)B1OC(=O)C(CC(=O)O)(CC(=O)O)O1	0.0922	0.0916	0.0981	-0.0316	0.985	0.984	0.984	0.984	-0.0185	0.0392	-0.0726	-0.362	0.319	0.4	0.359	0.21	0.0116	0.0804	0.149	0.155	0.984	0.985	0.986	0.988	0.542	0.596	0.606	0.609	0.64	0.701	0.698	0.645
O=C1[C@H](CC[C@H](O)c2ccc(F)cc2)[C@@H](c2ccc(O)cc2)N1c1ccc(F)cc1 [Ezetimibe (Zetia)]	0.207	0.167	0.0126	-0.0222	0.1	0.113	0.0388	-0.0102	0.0453	0.0693	-0.0268	-0.174	-0.17	-0.068	-0.0985	-0.21	0.101	0.145	0.218	0.274	0.142	0.17	0.216	0.332	0.537	0.594	0.604	0.623	0.406	0.479	0.489	0.494
COc1cccc2c1C(=O)c1c(O)c3c(c(O)c1C2=O)C[C@@](O)(C(=O)CO)C[C@@H]3O[C@H]1C[C@H](N)[C@@H](O)[C@H](C)O1 [Epirubicin Hydrochloride]	0.0435	0.0793	0.0717	0.093	0.943	0.964	0.975	0.98	-0.0808	0.0051	0.0307	0.0473	0.436	0.719	0.848	0.91	0.24	0.323	0.39	0.484	0.965	0.977	0.982	0.986	0.734	0.792	0.829	0.863	0.887	0.93	0.949	0.967
COc1ccc(CCN(C)CCCOc2ccc(S(=O)(=O)c3c(C(C)C)n(C)c4ccccc34)cc2)cc1OC	0.0869	0.0667	0.0917	-0.0299	0.0603	0.0699	-0.0056	-0.132	0.00966	0.000445	-0.0789	-0.342	-0.377	-0.25	-0.308	-0.545	0.0456	0.0938	0.156	0.171	0.135	0.145	0.18	0.298	0.605	0.642	0.664	0.661	0.48	0.536	0.542	0.544
COc1ccc(-c2ccc3c(N4CCOCC4)nc(N4C[C@@H](C)O[C@@H](C)C4)nc3n2)cc1CO	0.119	0.133	0.0721	0.0015	0.602	0.481	0.389	0.407	0.0903	0.0995	0.0433	-0.131	0.104	0.122	0.0472	-0.0784	0.0319	0.069	0.0942	0.161	0.496	0.409	0.361	0.434	0.514	0.598	0.603	0.621	0.475	0.552	0.55	0.529
O=C(Nc1ccc(OC(F)(F)F)cc1)c1sccc1NCc1ccnc2ccccc12	0.0561	-0.00441	-0.0537	-0.177	0.00246	-0.0266	-0.0424	-0.000118	-0.0142	-0.0478	-0.122	-0.26	-0.426	-0.341	-0.386	-0.562	-0.0212	0.051	0.0902	0.117	-0.0347	0.0399	0.0489	0.0855	0.534	0.568	0.593	0.603	0.0922	0.306	0.33	0.355
Nc1cc(C(F)(F)F)c(-c2cc(N3CCOCC3)nc(N3CCOCC3)n2)cn1	-0.0505	-0.0268	-0.042	0.0241	0.632	0.62	0.563	0.519	-0.24	-0.261	-0.283	-0.377	-0.244	-0.324	-0.245	-0.359	-0.138	-0.0899	-0.0958	-0.0143	0.508	0.421	0.403	0.455	0.268	0.424	0.461	0.48	0.33	0.394	0.402	0.384
COc1cc([C@@H]2c3cc4c(cc3[C@@H](O[C@@H]3O[C@@H]5CO[C@@H](C)O[C@H]5[C@H](O)[C@H]3O)[C@H]3COC(=O)[C@H]23)OCO4)cc(OC)c1O [Etoposide (VP-16)]	-0.0657	-0.0505	-0.0531	-0.0136	0.738	0.843	0.913	0.949	-0.26	-0.276	-0.302	-0.423	-0.0322	0.0869	0.148	0.202	-0.108	-0.0574	-0.0473	0.0279	0.823	0.901	0.945	0.969	0.345	0.51	0.549	0.556	0.681	0.776	0.816	0.845
CN(C)CCCN=c1c2ccccc2n(C)c2[nH]c(=O)n(C)c(=O)c12	0.111	0.0704	-0.00376	-0.0149	0.0731	0.0794	0.011	0.0933	0.0709	0.0541	0.026	-0.0499	-0.0848	-0.0419	-0.079	-0.137	0.0369	0.0857	0.138	0.24	0.0936	0.125	0.147	0.272	0.529	0.576	0.589	0.604	0.563	0.592	0.601	0.604
CN1CCN(c2nc(C3=C(c4c[nH]c5ccccc45)C(=O)NC3=O)c3ccccc3n2)CC1 [Sotrastaurin (AEB071)]	0.186	0.158	0.0846	0.122	0.463	0.616	0.696	0.756	0.214	0.132	0.0773	-0.121	0.163	0.124	0.0507	-0.0643	0.109	0.131	0.175	0.293	0.572	0.709	0.75	0.788	0.535	0.604	0.626	0.628	0.584	0.609	0.607	0.591
